Measurements reported in publication PMC4552634, “A New Set of Chemical Starting Points with Plasmodium falciparum Transmission-Blocking Potential for Antimalarial Drug Discovery” (PLoS ONE, 2015).
Hit rate of the full screen: of about 13,000 compounds, about 3,200 (25%) showed an effect of 50% or more. This is one part of the list.

system: P. falciparum stage V gametocytes; design: BacTiter-Glo ATP luminescence viability of purified stage V gametocytes in 384-well plates, per cent inhibition versus DMSO; conditions: 48 h, 5 µM; inhibitor

Structure (SMILES)	% Inhibition [%]
S=C(Nc1ccc(Cl)cc1)Nc1ccc(Nc2ccccc2)cc1 [TCMDC-123954]	-65.82
CC(C)(C)c1ccc(NC(=O)Nc2ccc(Cn3ncc(N4CCCNCC4)c(Cl)c3=O)cc2)cc1 [TCMDC-133314]	-23.28
COc1ccc2nc(SC(C)C(=O)c3c[nH]c4ccccc34)[nH]c2c1 (stereo not drawn) [TCMDC-125034]	61.61
CC(C)c1ccc(CN2CCC(CNC(=O)c3cc(-c4ccc(N(C)C)cc4)cs3)C2)cc1 (stereo not drawn) [TCMDC-134440]	77.06
COc1cc(C(=O)NC2CC(C)(C)N(C)C(C)(C)C2)ccc1-c1nc2cc(Cl)c(Cl)cc2[nH]1 [TCMDC-139618]	89.66
Cc1cc(C)n(-c2nc(Nc3cccc(C(F)(F)F)c3)nc(-n3nc(C)cc3C)n2)n1 [TCMDC-125770]	16.09
Cc1cc(N(C)C)nc(Nc2ccc(NC(=O)c3ccccc3C)cc2)n1 [TCMDC-124729]	-17.39
Cc1ccc2nc(C)n(C3CCN(C(=O)C4(c5ccccc5)CC4)CC3)c2c1 [TCMDC-124796]	44.07
COc1ccc2nccc(CCN3CC(O)C(CNCc4ccc5c(n4)NC(=O)CS5)C3)c2n1 (stereo not drawn) [TCMDC-136132]	27.64
COc1ccc(CN(C)CCCc2ccc(NC(=O)c3cccc4c(=O)c5ccccc5[nH]c34)cc2)cc1OC [TCMDC-131963]	13.74
O=C(Nc1ccc(OC2CCN(Cc3ccc(F)cc3)CC2)c(Cl)c1)c1ccsc1 [TCMDC-133745]	-5.727
CN(C(=O)c1snnc1-c1ccccc1)C1CCN(CCCCCNC(=O)/C=C/c2ccc(Cl)c(Cl)c2)CC1 [TCMDC-139993]	-14.58
COc1ccc(-c2csc(C(=O)NC3CCC(N4CCC(c5ccccc5C)CC4)CC3)c2)cc1 (stereo not drawn) [TCMDC-134109]	30.06
COCCn1c(Sc2ncnc3sccc23)nc2ccccc21 [TCMDC-125258]	10.99
COc1ccc(Cn2c(N3CCN(S(=O)(=O)c4ccc(OC)cc4)CC3)nc3c2c(=O)n(CC2CC2)c(=O)n3CC2CC2)cc1 [TCMDC-138935]	-17.86
O=C(N/C=N/c1cc([N+](=O)[O-])c(-c2cccnc2)n1-c1ccc(O)cc1)c1ccccc1 [TCMDC-125227]	-2.82
CCCCC(=O)Nc1cc(=O)[nH]c2nc(-c3ccc(Cl)cc3)nn12 [TCMDC-125002]	1.203
O=C(Cn1c(CCc2cccc(F)c2F)nc(=O)c2cccnc21)N(Cc1ccc(-c2ccc(C(F)(F)F)cc2)cc1)C1CCN(C2CCOCC2)CC1 [TCMDC-136501]	53.37
CN(C(=O)/C=C/c1cc(C(F)(F)F)ccc1F)C1CCN(CCCCCNC(=O)/C=C/c2ccc(Cl)c(Cl)c2)C1 (stereo not drawn) [TCMDC-139997]	27.91
O=C(Nc1ccc(Cl)cc1)c1cccc2[nH]c(C(F)(F)F)nc12 [TCMDC-141578]	11.96
O=S(=O)(NCCN1CCCC1)c1ccc(-c2cccc(CNC3Cc4ccccc4C3)c2)cc1F [TCMDC-132221]	86.87
CCN(CC)CCN(Cc1ccc(-c2ccc(C(F)(F)F)cc2)cc1)C(=O)Cn1c(CCc2cc(F)cc(F)c2F)nc(=O)c2ccccc21 [TCMDC-140955]	88.67
CC(=O)Nc1cccc(-c2cnc(N)c3cc(-c4ccc5c(c4)OCO5)ccc23)c1 [TCMDC-134504]	30.5
CCNc1cc(CC)nc(Nc2ccc(C)cc2)n1 [TCMDC-133992]	-2.88

Structure (SMILES)	% Inhibition [%]
Cc1ccc(CNC(=O)c2cnc(N3CCN(c4ccncc4)CC3)c(Cl)c2)cc1 [TCMDC-134626]	3.173
CCCOc1cc(OCCC)cc(-c2cc(=O)c3ccccc3[nH]2)c1 [TCMDC-138943]	63.29
NS(=O)(=O)c1cncc(-c2ccc3nccc(-c4cn[nH]c4)c3n2)c1 [TCMDC-134293]	66.05
O=C(C1CCCCC1)N1CCOC(CCN2CCC(c3ccccc3)CC2)(c2ccc(Cl)c(Cl)c2)C1 (stereo not drawn) [TCMDC-135329]	-33.1
CN(C)c1nc2cc(-n3cnc4cc(-c5ccc(Cl)cc5)sc4c3=O)ccc2n1CCCN1CCCC1 [TCMDC-138922]	42.12
COc1ccc(Cn2cncc2CN(CCC(C)C)C(=O)c2ccc(Cl)nc2Cl)cc1 [TCMDC-132536]	21.31
CCCCOC(=O)[C@H](CCC)NC(=O)c1ccc(NS(=O)(=O)c2ccc3nc(N)[nH]c(=O)c3c2)cc1 [TCMDC-137698]	14.55
COc1ccc(Cc2c(N)nc3nc(N)nc(N)c3c2C)cc1 [TCMDC-138061]	18.63
CC(C)CNCc1ccc(-c2ccc(CNC3CCN(Cc4ccccc4)CC3)cc2)cc1 [TCMDC-140488]	73.02
COCc1cccc(-c2cc(-c3ccc(S(C)(=O)=O)cc3)cnc2N)c1 [TCMDC-133342]	35.59
C=C[C@H]1CN(CCCCCCC)CC[C@H]1CC(O)Cc1ccnc2cc(O)c(OC)cc12 (stereo partly drawn) [TCMDC-139963]	16.88
O=C(NCCCCN1CCC(c2ccc3c(c2OCc2ccccn2)CCCC3)CC1)c1ccc(NC(=O)c2ccc(Cl)cc2)cc1 [TCMDC-138720]	101.6
CS(=O)(=O)Nc1ccc2c(C3CCN(CC4CCN(C(=O)/C=C/c5ccc(Cl)c(Cl)c5)CC4)CC3)c[nH]c2c1 [TCMDC-139959]	-60.99
CN1CCN(c2ccnc3ccc(NC(=O)Nc4cccc5c(-c6ccncc6)cccc45)cc23)CC1 [TCMDC-139252]	-0.3523
Cc1cc2ccccc2n1CC(=O)N1CC(C(=O)N2CCCCC2)Oc2ccccc21 (stereo not drawn) [TCMDC-125253]	84.5
Cc1cccc2[nH]c(-c3ccc(-c4cccc(NC(=O)Nc5ccccc5)c4)cc3)nc12 [TCMDC-133155]	0.6364
O=C(Cc1cccc(Cl)c1)Nc1cccc(-c2c[nH]c3nc(Nc4cccc(O)c4)ncc23)c1 [TCMDC-134681]	-6.738
Cn1cccc1C(=O)NCC(CCNc1cc(=O)c2ccccc2[nH]1)NCc1cc(Br)cc(Br)c1 (stereo not drawn) [TCMDC-140218]	-44.96
O=C(Nc1ccc(Cn2ncc(N3CCCNCC3)c(Cl)c2=O)cc1)Nc1cc(Cl)cc(Cl)c1 [TCMDC-133326]	-9.301
COc1cccc(CN2Cc3ccccc3OC3(CCN(Cc4c[nH]c5cnccc45)CC3)C2)c1 [TCMDC-133378]	19.44
COc1cc2nccc(Nc3ccc(Oc4ccccc4)cc3)c2cc1OC.Cl [TCMDC-131917]	-23.95
Nc1nc(Cc2ccc(Cl)cc2)nc(Cc2ccc(Cl)cc2)n1 [TCMDC-137497]	78.01
CCN(CCCN1CCCCC1)c1cc(C)nc(Nc2cc(Cl)cc(Cl)c2)n1 [TCMDC-132455]	8.984
Cc1cccc2nc(-c3cccc(-c4ccc(CNCCCN5CCCC5=O)cc4)c3)[nH]c12.O=C(O)C(F)(F)F [TCMDC-132753]	7.956

Structure (SMILES)	% Inhibition [%]
Clc1ccccc1/C=C/c1cncnc1Nc1ccc2nc(Cc3ccccc3)[nH]c2c1 [TCMDC-138659]	0.669
C[C@@H](CC1CCCCC1)NCc1cccc(NS(=O)(=O)c2ccc(O)c(-c3ccno3)c2)c1 [TCMDC-141485]	41.65
CC(C)(C)c1nn(-c2ccccc2)c2[nH]c(=O)c(CNCCc3ccccc3)cc12 [TCMDC-125381]	14.37
CCc1ccc(C2CCN(CCCCNC(=O)c3ccc(-c4ccc(C(F)(F)F)cc4)cc3)CC2)c(OCCO)c1 [TCMDC-138761]	105.9
O=C(Nc1c(F)cccc1F)c1cccc(-c2nn3ccccc3c2-c2ccnc(Nc3cccc(-c4cnco4)c3)n2)c1 [TCMDC-135743]	-41.11
CCN1C(c2ccc(Cl)cc2)C(CNCc2ccccc2O)CC1(C)CO (stereo not drawn) [TCMDC-124672]	-22.05
FC(F)(F)c1ccc2[nH]c(-c3cccc(-c4cccc(CNCC5CCCO5)c4)c3)nc2c1.O=C(O)C(F)(F)F (stereo not drawn) [TCMDC-133102]	-56.01
COc1cc2nccc(Nc3cccc(Oc4ccccc4)c3)c2cc1OC.Cl [TCMDC-137216]	29.43
Cc1cc2nc(-c3cccc(C(=O)NC4CCN(Cc5ccccc5)CC4)c3)[nH]c2cc1C [TCMDC-140424]	75.94
Cc1nnc2c(N(C(=O)NCCc3ccccc3)C(=O)NCCc3ccccc3)cc3cc(Cl)ccc3n12 [TCMDC-135524]	21.17
Cc1cc(C(=O)Nc2ccc3c(c2)CCN3C2CCN(Cc3cccc(F)c3F)C2)no1 (stereo not drawn) [TCMDC-135079]	-28.63
O=C(COc1ccccc1Cl)N1CCc2cc3nccc(N4CCN5CCC[C@H]5C4)c3cc21 [TCMDC-140049]	15.14
CN1CCN(c2cc(NC(=O)c3ccc(-c4ccc(C#N)cc4)cc3)ccc2Cl)CC1 [TCMDC-138670]	-41.42
O=C(Nc1ccccc1)N(Cc1ccccc1-c1cccc(CNC2CCCC2)c1)C1CCN(Cc2ccccc2)CC1 [TCMDC-140581]	108.7
Cc1ccc2nc(C)cc(NN=Cc3cccc(Cl)c3)c2c1 [TCMDC-142063]	87.16
Cn1nc(-c2ccc(NC(=O)Nc3cc(C(F)(F)F)ccc3F)c(F)c2)c2cnc(NCCCn3ccnc3)nc21 [TCMDC-141612]	3.105
COc1ccc(CCN(C)CCCOc2ccc(NC(=O)c3cccc4c(=O)c5ccccc5[nH]c34)cc2)cc1OC [TCMDC-132116]	43.65
O=C(/C=C/c1ccc(F)c(C(F)(F)F)c1)N1CCC(CN2CCC(c3c[nH]c4ccccc34)CC2)CC1 [TCMDC-140384]	-23.83
Nc1ncc(-c2cc3ccccc3o2)c(N)n1 [TCMDC-137177]	18.48
COc1ccc(N2CCN(CCCCNC(=O)c3ccc(NC(=O)c4cc(Cl)cc(Cl)c4)cc3)CC2)c(OC)c1 [TCMDC-138158]	-3.672
Cc1nc(N)nc(N)c1-c1cc(Cl)c(Cl)c(Cl)c1 [TCMDC-137398]	11.14
COc1c(C2=CCN(CCCCNC(=O)c3ccc(-c4ccc(C#N)cc4)cc3)CC2)c(C)cc2c1C(C)(C)CCC2(C)C [TCMDC-135480]	3.716
FC(F)(F)c1ccc2[nH]c(-c3ccc(-c4ccc(CNCc5cnn(-c6ccccc6)n5)cc4)s3)nc2c1.O=C(O)C(F)(F)F [TCMDC-132975]	-22.66
CCc1ccc(NC(=O)c2cccc(CN3CCCN(Cc4cccc(O)c4)CC3)c2)cc1 [TCMDC-135989]	-33.27
